# Assay results reported in PMC8384837, “Expanding the binding specificity for RNA recognition by a PUF domain”.
# Key:
# Assay in all cases: yeast three-hybrid, YBZ-1, SC-Leu-His + 0.5 mM 3-AT, 4 days
# Conditions in all cases: tags: N-Gal4 AD-HA kept; label: inside an RPR1-promoter hybrid RNA with tandem MS2 sites; ssRNA
# [1] = target: PUM1 PUF domain R5-MRR (Homo sapiens, UniProt Q14671 828-1176, C1007M;Q1011R)
# Outline: (§1)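 Sequencing with Illumina followed PCR amplification of the repeat regions from transformants grown four days on SC-Leu (input) or SC-Leu-His + 0.5 mM 3-AT (selection). The transformants were strain YBZ-1 with a LexA–MS2 coat fusion and a HIS3 reporter, carrying Pumilio-1 PUF domain libraries and matching RNA elements. The interaction score is the log change in variant frequency from input to selection, computed in log2 with a pseudocount of 1 for absent variants.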
# [2] = target: PUM1 PUF domain R3-EFL (Homo sapiens, UniProt Q14671 828-1176, C935E;R936F;Q939L)
# Outline: as §1
# [3] = target: PUM1 PUF domain R1-YSR (Homo sapiens, UniProt Q14671 828-1176, S863Y;R864S;Q867R)
# Outline: as §1
# [4] = target: PUM1 PUF domain R5-CQR (Homo sapiens, UniProt Q14671 828-1176, R1008Q;Q1011R)
# Outline: as §1
# [5] = target: PUM1 PUF domain R2-LFC (Homo sapiens, UniProt Q14671 828-1176, N899L;Y900F;Q903C)
# Outline: as §1
# [6] = target: PUM1 PUF domain R3-IWS (Homo sapiens, UniProt Q14671 828-1176, C935I;R936W;Q939S)
# Outline: as §1
# [7] = target: PUM1 PUF domain R3-PWH (Homo sapiens, UniProt Q14671 828-1176, C935P;R936W;Q939H)
# Outline: as §1
# [8] = target: PUM1 PUF domain R3-RNE (Homo sapiens, UniProt Q14671 828-1176, C935R;R936N;Q939E)
# Outline: as §1
# [9] = target: PUM1 PUF domain R8-IFR (Homo sapiens, UniProt Q14671 828-1176, N1122I;Y1123F;Q1126R)
# Outline: as §1
# [10] = target: T1, PUM1 PUF domain R6-NHR (Homo sapiens, UniProt Q14671 828-1176, Y1044H;Q1047R)
# T1 sequence: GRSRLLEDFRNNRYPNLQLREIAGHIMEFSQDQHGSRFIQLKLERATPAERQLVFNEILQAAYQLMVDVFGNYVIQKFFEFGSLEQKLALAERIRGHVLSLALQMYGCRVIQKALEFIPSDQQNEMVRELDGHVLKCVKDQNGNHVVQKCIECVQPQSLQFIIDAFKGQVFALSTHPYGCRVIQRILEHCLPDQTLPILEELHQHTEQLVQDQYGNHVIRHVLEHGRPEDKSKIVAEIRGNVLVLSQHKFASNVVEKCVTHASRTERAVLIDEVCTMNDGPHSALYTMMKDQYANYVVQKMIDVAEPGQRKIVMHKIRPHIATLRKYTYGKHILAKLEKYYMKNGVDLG
# Outline: as §1
sequence,measurement,setting,value
GGCUAGAACUAGUGGAUCCCCCGGCGCCCGGCGGCUCGAGCCCGGGUAAGUGUCAAUAGUCUGCAUGCCGCCGGGCGCCAUGCCUGCAGGUCGACUCUAGAAAACAUG,binding signal,[1],4.14 log2 enrichment (interaction score)
GGCUAGAACUAGUGGAUCCCCCGGCGCCCGGCGGCUCGAGCCCGGGUAAGUGUAAAUAGUCUGCAUGCCGCCGGGCGCCAUGCCUGCAGGUCGACUCUAGAAAACAUG,binding signal,[1],1.43 log2 enrichment (interaction score)
same,binding signal,[2],5.34 log2 enrichment (interaction score)
GGCUAGAACUAGUGGAUCCCCCGGCGCCCGGCGGCUCGAGCCCGGGUAAGUGUAAAUCGUCUGCAUGCCGCCGGGCGCCAUGCCUGCAGGUCGACUCUAGAAAACAUG,binding signal,[3],4.84 log2 enrichment (interaction score)
GGCUAGAACUAGUGGAUCCCCCGGCGCCCGGCGGCUCGAGCCCGGGUAAGUGUAAAUUGUCUGCAUGCCGCCGGGCGCCAUGCCUGCAGGUCGACUCUAGAAAACAUG,binding signal,[3],5.97 log2 enrichment (interaction score)
GGCUAGAACUAGUGGAUCCCCCGGCGCCCGGCGGCUCGAGCCCGGGUAAGUGUGAAUAGUCUGCAUGCCGCCGGGCGCCAUGCCUGCAGGUCGACUCUAGAAAACAUG,binding signal,[4],0.8 log2 enrichment (interaction score)
GGCUAGAACUAGUGGAUCCCCCGGCGCCCGGCGGCUCGAGCCCGGGUAAGUGUUAAUAGUCUGCAUGCCGCCGGGCGCCAUGCCUGCAGGUCGACUCUAGAAAACAUG,binding signal,[4],3.55 log2 enrichment (interaction score)
GGCUAGAACUAGUGGAUCCCCCGGCGCCCGGCGGCUCGAGCCCGGGUAAGUGUAAAAAGUCUGCAUGCCGCCGGGCGCCAUGCCUGCAGGUCGACUCUAGAAAACAUG,binding signal,[5],3.16 log2 enrichment (interaction score)
GGCUAGAACUAGUGGAUCCCCCGGCGCCCGGCGGCUCGAGCCCGGGUAAGUGUAAGUAGUCUGCAUGCCGCCGGGCGCCAUGCCUGCAGGUCGACUCUAGAAAACAUG,binding signal,[6],6.08 log2 enrichment (interaction score)
GGCUAGAACUAGUGGAUCCCCCGGCGCCCGGCGGCUCGAGCCCGGGUAAGUGUAAUUAGUCUGCAUGCCGCCGGGCGCCAUGCCUGCAGGUCGACUCUAGAAAACAUG,binding signal,[7],4.06 log2 enrichment (interaction score)
same,binding signal,[8],2.81 log2 enrichment (interaction score)
same,binding signal,[2],2.29 log2 enrichment (interaction score)
GGCUAGAACUAGUGGAUCCCCCGGCGCCCGGCGGCUCGAGCCCGGGUAAGCGUAAAUAGUCUGCAUGCCGCCGGGCGCCAUGCCUGCAGGUCGACUCUAGAAAACAUG,binding signal,[9],4.56 log2 enrichment (interaction score)
GGCUAGAACUAGUGGAUCCCCCGGCGCCCGGCGGCUCGAGCCCGGGUAAGUGCAAAUAGUCUGCAUGCCGCCGGGCGCCAUGCCUGCAGGUCGACUCUAGAAAACAUG,binding signal,[10],5.94 log2 enrichment (interaction score)
